# From PubChem BioAssay (Tox21)
# Values joined by “and” are separate entries in the source; they are usually repeats but may differ in a detail not shown here. Identical values can stand only once. Records with an inconclusive call do not appear. Entries that show only a call come without a potency. Values without a mark were called inactive. Active and inactive are the calls of the source. Unless noted, calls follow the shape of the dose curve; as a rule, active = well fitted curve in the direction sought with a large enough effect in the repeat runs; inconclusive = weak or mixed curves; inactive = no such curve, though single readings can be large; an effect the other way counts as inactive or inconclusive.
# Experiments:
# [1] = qHTS assay to identify small molecule agonists of the RXR signaling pathway - cell viability counter screen (AID 1159529); also: nearly all actives have a fitted effect of over 50% in size; also: potency is read from the fitted curve at half-maximal effect
# How it was run: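 Cell viability is measured by CellTiter-Glo luminescence, 30 min at room temperature, in wells already read for beta-lactamase. Engineered HEK 293T cells (RXR-alpha-UAS-bla) are dosed 16 hr at 37 C. Tetraoctyl ammonium bromide serves as positive control.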
# [2] = qHTS assay to identify small molecule antagonists of the retinoid acid receptor (RAR) signaling pathway - cell viability counter screen (AID 1159551); also: nearly all actives have a fitted effect of over 35% in size; also: potency is read from the fitted curve at half-maximal effect
# How it was run: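 Cells (C3RL4) are plated, incubated overnight, dosed with compound in DMSO, then given retinol at 1 uM final. After 6 h at 37 C, CellTiter-Glo is added and luminescence read following 30 min at room temperature.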
# [3] = qHTS assay to identify small molecule agonists of the retinoic acid receptor (RAR) signaling pathway (AID 1159553); conditions: C3RL4 RARE luciferase reporter, agonist, 6 h; activation: at 73.3 µM (top of the series) unless noted; also: potency is read from the fitted curve at half-maximal effect
# How it was run: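 Seed C3RL4 reporter cells at 1,000 per well and incubate overnight at 37 C. Add compounds in DMSO, incubate 6 hr. Add luciferase reagent, wait 30 min at room temperature, read luminescence.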
# [4] = qHTS assay to identify small molecule antagonists of the retinoic acid receptor (RAR) signaling pathway (AID 1159552; also: nearly all actives have a fitted effect of over 50% in size; also: potency is read from the fitted curve at half-maximal effect)
# How it was run: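 Quantitative HTS in C3RL4 RARE-luciferase reporter cells. Compounds were added with 1 uM (final) retinol; luminescence was read after 6 hr.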
# [5] = qHTS assay to identify small molecule antagonists of the estrogen related receptor (ERR) signaling pathway - cell viability counter screen (AID 1224818)
# How it was run: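 ERR cells, 2,000/well; 6 h settle at 37 C/5% CO2; compound pin transfer (DMSO); 17.5 h at 37 C; CellTiter-Fluor, 30 min, fluorescence read.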
# [6] = qHTS assay to identify small molecule antagonists of the estrogen related receptor (ERR) signaling pathway (AID 1224819; also: potency is read from the fitted curve at half-maximal effect; nearly all actives have a fitted effect of over 50% in size)
# How it was run: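 qHTS in ERR cells, 2,000/well, 1536 format. Cpd (DMSO) added after 6 h settle, 18 h 37 C. One-Glo luminescence, 30 min RT.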
# [7] = qHTS assay to identify small molecule agonists of the estrogen related receptor (ERR) signaling pathway (AID 1224820)
# How it was run: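 An ERR cell line provided by NTP was seeded at 2,000 cells per well and allowed to settle for 6 h before compounds in DMSO were added. After 18 h at 37 C, luciferase activity was measured by One-Glo luminescence.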
# [8] = system: estrogen-related receptor alpha (ERRalpha) with PGC-1alpha coactivator, human; assay: qHTS assay to identify small molecule antagonists of the estrogen related receptor signaling pathway with the pleiotropic PPARgamma coactivator (PGC) (AID 1224821; calls by dose curve; also: nearly all actives have a fitted effect of over 50% in size; also: potency is read from the fitted curve at half-maximal effect)
# How it was run: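 A PGC/ERR cell line supplied by NTP is seeded, allowed 6 h at 37 C, and treated with test compounds in DMSO for 18 h. Signal is then measured as luciferase luminescence using One-Glo.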
# [9] = qHTS assay to identify small molecule antagonists of the estrogen related receptor signaling pathway with the pleiotropic PPARgamma coactivator (PGC) cell viability counter screen (AID 1224822;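 also: viability read after 17.5 h compound exposure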)
# How it was run: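 Multiplexed viability counter screen run in PGC/ERR cells treated with compounds for 17.5 h at 37 C; live-cell protease signal measured by CellTiter-Fluor fluorescence.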
# [10] = qHTS assay to identify small molecule agonists of the estrogen related receptor signaling pathway with the pleiotropic PPARgamma coactivator (PGC) (AID 1224823)
# How it was run: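 Compounds dissolved in DMSO are added by pin tool to PGC/ERR cells that have settled for 6 h, and incubation continues 18 h at 37 C. Reporter output is measured as One-Glo luminescence.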
smiles,measurement,setting,value
COCCOc1cc2cc(C(=O)NC3CCN(C(C)C)CC3)n(CC(=O)Nc3ccc(Cl)cn3)c2cn1,Potency,[1],inactive
same,Potency,[2],inactive
same,Potency,[3],inactive
O=C(c1ccc(O)c(O)c1)c1ccc(O)cc1O,Potency,[1],inactive
same,Potency,[4],inactive
COc1ccc2cc1Oc1ccc(cc1)C[C@H]1c3c(cc4c(c3Oc3cc5c(cc3OC)CCN(C)[C@@H]5C2)OCO4)CCN1C,Potency,[1],23.9 µM (active)
same,Potency,[4],4.22 µM (active)
same,Potency,[3],inactive
CCCCCCCCCCC[C@@H](C[C@@H]1OC(=O)[C@H]1CCCCCC)OC(=O)[C@H](CC(C)C)NC=O,Potency,[1],inactive
same,Potency,[4],inactive
same,Potency,[3],inactive
CC[N+](CC)(CC)CCOc1ccc(/C=C/c2ccccc2)cc1,Potency,[1],inactive
same,Potency,[2],inactive
same,Potency,[3],inactive
same,outcome,[5],inactive
same,Potency,[6],8.74 µM (active)
same,outcome,[7],inactive
same,Potency,[8],12.3 µM (active)
same,Potency,[9],inactive
same,outcome,[10],inactive
C/C=C/C=C/COC(=O)C(C)C,Potency,[1],inactive
same,Potency,[4],27.3 µM (active)
CN(C)[C@@H](CCOc1cccc2ccccc12)c1ccccc1,Potency,[1],21.3 µM (active)
same,Potency,[4],29.8 µM (active)
CCOC(=O)NNc1ccc(N(CC)CC(C)O)nn1 (configuration not stated),Potency,[1],inactive
same,Potency,[4],inactive
same,Potency,[3],inactive
C=CC(=O)Nc1cc2c(Nc3ccc(F)c(Cl)c3)ncnc2cc1OCCCN1CCOCC1,Potency,[1],4.77 µM (active)
same,Potency,[4],7.5 µM (active)
NC[C@H]1O[C@H](O[C@H]2[C@H](O[C@@H]3O[C@H](CO)[C@@H](O)[C@H]3O)C(O)[C@H](N)C[C@@H]2N)[C@H](N)[C@@H](O)[C@@H]1O (some centres not stated),"activity change, negative = cytotoxicity",[1],3% [at 6.97 µM]
same,"activity, negative = inhibition",[4],-17.9% [at 8.39 µM]
same,activation,[3],-3.22% [at 8.36 µM]
CCCCC(CC)COC(=O)CCCCC(=O)OCc1ccccc1 (configuration not stated),Potency,[1],inactive
same,Potency,[4],inactive
same,Potency,[3],inactive
Cc1c2ccccc2c(C)c2c1ccc1ccccc12,Potency,[1],19.3 µM (active) and 19.5 µM (active)
same,Potency,[4],inactive
same,Potency,[3],54.5 µM (active)
CCN(CC)c1ccc2c(-c3ccc(S(=O)(=O)O)cc3S(=O)(=O)[O-])c3ccc(=[N+](CC)CC)cc-3oc2c1,Potency,[1],inactive
same,Potency,[2],31.6 µM (active)
same,Potency,[3],inactive
O=C1CCCCCCCCCCCCCCCO1,Potency,[1],inactive
same,Potency,[4],inactive
CN1CCCCC1CCN1c2ccccc2Sc2ccc(S(C)=O)cc21 (configuration not stated),Potency,[1],inactive
same,Potency,[2],inactive
same,Potency,[3],inactive
FC(F)(F)c1cccc(Cl)c1,Potency,[1],inactive
same,Potency,[4],inactive
same,Potency,[3],inactive
CCC(C)[O-].CCC(C)[O-].CCOC(=O)/C=C(/C)[O-].[Al+3],Potency,[1],inactive
same,Potency,[4],inactive
same,Potency,[3],inactive
COc1ccc(NC(=O)CC(C)=O)cc1,Potency,[1],inactive
same,Potency,[4],inactive
O=C1C(c2[nH]c3ccc(S(=O)(=O)O)cc3c2O)=Nc2ccc(S(=O)(=O)O)cc21,Potency,[1],inactive
same,Potency,[4],inactive
CC(C)Cn1cnc2c(N)nc3ccccc3c21,"activity change, negative = cytotoxicity",[1],1.15% [at 15.8 µM]
same,"activity, negative = inhibition",[4],2.71% [at 19 µM]
same,Potency,[3],inactive
O=C1CCc2ccc(OCCCCN3CCN(c4cccc(Cl)c4Cl)CC3)cc2N1,Potency,[1],23.9 µM (active)
same,Potency,[4],inactive
same,Potency,[3],inactive
O=C(O)Cc1ccccc1Nc1c(Cl)cccc1Cl,Potency,[1],inactive
same,Potency,[2],inactive
same,outcome,[5],inactive
same,Potency,[9],inactive
O=C(O)c1ccc2cc(C(=O)O)ccc2c1,Potency,[1],inactive
same,Potency,[4],inactive
same,Potency,[3],inactive
O=C1CCc2cc(OCCCCc3nnnn3C3CCCCC3)ccc2N1,Potency,[1],inactive
same,Potency,[2],inactive
same,outcome,[5],inactive
same,Potency,[9],inactive
O=C(Nc1ccc2c(O)c(N=Nc3ccc(N=Nc4ccc(S(=O)(=O)O)cc4)cc3)c(S(=O)(=O)O)cc2c1)c1ccccc1,Potency,[1],inactive
same,Potency,[2],24.3 µM (active)
same,Potency,[3],inactive
CC(CO)Oc1ccccc1 (configuration not stated),Potency,[1],inactive
same,Potency,[4],inactive
same,Potency,[3],inactive
Cc1c(C)c2c(c(C)c1O)CC[C@@](C)(CCC[C@H](C)CCC[C@H](C)CCCC(C)C)O2,Potency,[1],inactive
same,Potency,[2],inactive
same,Potency,[3],inactive
CCC(CC)C(C)CCOC(C)=O (configuration not stated),Potency,[1],inactive
same,Potency,[4],inactive
same,Potency,[3],inactive
CCN(CC)C(=O)c1cc(S(=O)(=O)Cc2ccccc2)c(N2CCC(c3ccccc3)CC2)cc1N(CC)CCN(C)C,Potency,[1],15.3 µM (active)
same,Potency,[4],21.4 µM (active)
same,Potency,[3],inactive
O=c1c(O)c(-c2ccc(O)cc2O)oc2cc(O)cc(O)c12,Potency,[1],inactive
same,Potency,[2],inactive
same,outcome,[5],inactive
same,Potency,[9],inactive
OCCN1CCN(CCCN2c3ccccc3Sc3ccc(C(F)(F)F)cc32)CC1,Potency,[1],23.9 µM (active)
same,Potency,[2],inactive
same,outcome,[7],inactive
same,Potency,[8],inactive
CC(=O)Oc1cc2c(s1)CCN(C(C(=O)C1CC1)c1ccccc1F)C2 (configuration not stated),Potency,[1],inactive
same,Potency,[2],inactive
same,Potency,[3],inactive
OC[C@H]1O[C@H](O[C@H]2O[C@H](CO)[C@@H](O)[C@H](O)[C@H]2O)[C@H](O)[C@@H](O)[C@@H]1O,Potency,[1],inactive
same,Potency,[2],inactive
same,Potency,[3],inactive
